# High-throughput results from PubChem BioAssay.
# PINK1 expr mod: A Quantitative High throughput Screen to Identify Chemical Modulators of PINK1 Expression | PINK1 immunofluorescence, high-content cytometry, 24 h | Potency, µM (titrated, usually from 76.6 µM), inactives show at the top dose activation (PINK1 increase), hits mostly activators | hit rate 0.2% among 410,000 | AID 624263, 2012; active = well fitted activation curve with a large enough effect; inconclusive = small, poorly fitted or top-dose-only effect; cell line not stated here; note: % of control where 0% means no effect; nearly all actives have a fitted effect of over 65% in size
#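 Cells are seeded, rested 12 hours, then given compound at five concentrations or DMSO for 24 hours. After fixation, blocking and antibody staining, PINK1 amount and mitochondrial localization are scored; CCCP serves as control.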
# RORg inh: qHTS for inhibitors of ROR gamma transcriptional activity | Nuclear receptor ROR-gamma (Mus musculus), P51450 | Drosophila S2 Gal4-RORgamma UAS-luciferase reporter, 20 h | Potency, µM (titrated, usually from 53.6 µM), without a hit: at the top dose activity change, negative = inhibition, hits mostly inhibitors | hit rate 5.4% among 310,000 | AID 2551, 2010; note: % is set by controls: 0 for no effect and ±100 for the full control effect; nearly all actives have a fitted effect of over 60% in size
#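 Using a luciferase readout, inhibitors were identified by reduced reporter activity in Drosophila cells coexpressing a copper-inducible Gal4–ROR gamma fusion and UAS-driven Photinus luciferase, incubated 20 hr after 700 uM copper sulfate.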
# Epigenetic reg: Quantitative High-Throughput Screen for Regulators of Epigenetic Control; hit rate 0.2% among 280,000; murine LDR cells, GFP reporter derepression, 30 h; Potency, µM (top dose mostly 53.9 µM), inactives show top-dose GFP activation, usual class: activators; note: % of control where 0% means no effect; nearly all actives have a fitted effect of over 60% in size
#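 GFP-positive cell count by laser-scanning cytometry (objects 20–120 um) after 30 h, 37 C compound exposure of murine LDR cells; reporter is CMV-GFP integrated at a silenced locus, inducible by HDAC or DNMT inhibitors.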
# Sfp PPTase inh: qHTS Assay for Inhibitors of Bacillus subtilis Sfp phosphopantetheinyl transferase (PPTase). 4'-phosphopantetheinyl transferase ffp (Bacillus subtilis), Q9F4F7. Potency, µM, for the others: largest response in the series, negative = inhibition, usual class: inhibitors. hit rate 3.5% among 310,000. Biochemical Sfp PPTase activity, qHTS;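 note: the enzyme is Sfp with the accession as filed and its product quenches rhodamine fluorescence; 0% = enzyme reaction without inhibitor and -100% = no enzyme wells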
#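 Fluorescence-quenching assay: 15 nM Sfp-PPTase preincubated 15 min at room temperature with compound, then 5 uM rhodamine-CoA and 12.5 uM BHQ-2-labelled YbbR peptide added. Fluorescence (ex 525/em 598 nm) read at start and after 30 min; difference gives rate.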
# VP16 counter: VP16 counterscreen qHTS for inhibitors of ROR gamma transcriptional activity; Drosophila S2 Gal4-VP16 UAS-luciferase, luminescence, 20 h; Potency, µM (top dose mostly 53.6 µM), inactives show top-dose activity, negative = inhibition, actives largely listed as inhibitors; hit rate 3.5% among 310,000; AID 2546, 2010;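 note: Gal4-VP16 expression switched on by copper sulfate through the metallothionein promoter; % is set by controls: 0 for no effect and ±100 for the full control effect; nearly all actives have a fitted effect of over 50% in size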
# ClpP mod: qHTS Assay for Activators of ClpP; ATP-dependent Clp protease proteolytic subunit (Bacillus subtilis (strain 168)), P80244; purified B. subtilis ClpP, FRET peptide cleavage, 20 min; Potency, µM (doses to about 57.5 µM), without a hit: top-dose activity change, negative = active; hit rate 1.9% among 340,000; active = well fitted falling curve with a large enough effect; inconclusive = small, poorly fitted or top-dose-only effect; inactive = no such curve, though single readings can be large or run the other way; note: the source files actives as falling curves though it sought activators and does not explain the sign; nearly all actives have a fitted effect of over 65% in size
# Target sequence (P80244 whole entry, looked up): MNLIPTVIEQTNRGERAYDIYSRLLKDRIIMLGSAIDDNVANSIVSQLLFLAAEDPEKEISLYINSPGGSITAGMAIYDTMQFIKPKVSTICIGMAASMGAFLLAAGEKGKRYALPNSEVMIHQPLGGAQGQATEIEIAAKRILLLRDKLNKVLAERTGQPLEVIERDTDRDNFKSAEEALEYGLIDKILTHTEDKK
#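 Buffer: 100 mM Tris/HCl pH8, 100 mM KCl, 0.05% low protease BSA, 2.5% glycerol, 0.01% Tween-20. ClpP 10 microg/mL final; 20 min RT; delta FRET normalized to ADEP and DMSO controls.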
# An asterisk follows results filed as active; ? = inconclusive; . = not tested or not shown; [ ] = dose if it differs, or a comment. In the library only some 8.1% were active in any assay of this set; here they are far more common. Unless noted, calls come from the whole dose curve; as a rule, active = well fitted curve in the direction sought with a large enough effect; inconclusive = small, poorly fitted or top-dose-only effect, or another doubt; inactive = no such curve, though single readings can be large; an effect the other way counts as inactive or inconclusive. Potency is the fitted concentration of half-maximal effect.
SMILES,PINK1 expr mod,RORg inh,Epigenetic reg,Sfp PPTase inh,VP16 counter,ClpP mod
CCCN1CCN(C(=O)Cn2nc(C)n3c(cc4c(OC)cccc43)c2=O)CC1,-1%,.,.,.,.,.
CC1(C)CC2(CC(c3ccccc3F)c3cc(Cl)c(O)cc3O2)NC(=S)N1 (stereo not drawn),0%,11µM*,-5%,5%,?,.
CCc1ccc(C(=O)c2cn(Cc3ccc(F)cc3)c3cc(OC)c(OC)cc3c2=O)cc1,-1%,.,0%,.,.,-2%
CC(C(=O)Nc1ccccc1C(F)(F)F)n1nc(-c2ccccc2)c2c(c1=O)CCCC2 (stereo not drawn),2%,.,-3%,.,.,-1%
CC1(C)CCc2cc(O)ccc2O1,2%,.,.,.,.,1%
COc1cccc(N=Nc2ccc3cccnc3c2O)c1,3%,0.56µM*,.,15%,0.89µM*,2%
COc1cccc(CNC(=O)c2ccc3nc(CCc4ccccc4)oc3c2)c1OC,1%,.,-2%,.,.,-2%
CNC(=S)NNC(=O)COc1cccc(C)c1C,0%,1.4µM*,-1%,32%,7.1µM*,-1%
NNC(=S)Nc1ccc(C(F)(F)F)cc1Cl,24%,11µM*,7%,-2%,?,-2%
Cc1cccc(NC(=S)NNC(=S)NC2CCCCC2)c1C,-1%,13µM*,2%,?,?,1%
CC1CCCCN1C(=O)COC(=O)C1CCN(S(=O)(=O)c2c(Cl)cccc2Cl)CC1 (stereo not drawn),1%,-36%,.,2%,-7%,16µM*
Cc1ccccc1OCC(=O)Nc1nnc(S(=O)(=O)N2CCCCCC2)s1,0%,.,0%,.,.,-6%
O=C(Nc1nnc(-c2ccc(F)cc2)o1)c1ccc(S(=O)(=O)N2CCOCC2)cc1,3%,0.63µM*,.,0%,0.71µM*,-1%
Cc1cc(C)c2sc(NC(=O)c3ccc([N+](=O)[O-])o3)nc2c1,2%,5µM*,.,-5%,10µM*,-3%
Oc1ccccc1/C=N/n1c(COc2ccccc2)n[nH]c1=S,1%,11µM*,.,?,-29%,35µM*
O=C(NC1=NCCS1)c1ccccc1,-1%,-12%,.,23%,6%,0%
Cn1cc(C(=O)Nc2ccc(Cl)cc2)c(C(F)(F)F)n1,3%,8%,-1%,12%,-3%[10 µM],0%
COc1ccc(OC(=O)c2nc(SCc3ccc(C)cc3)ncc2Cl)cc1,-1%,.,-3%,.,.,-2%
O=C1CCCCC1Sc1nnc(-c2ccc3c(c2)OCO3)o1 (stereo not drawn),1%,0.56µM*,1%,17%,0.89µM*,.
CCCCn1c(=O)n(C)c(=O)c2c(C(F)(F)F)cc(-c3ccncc3)nc21,0%,-18%,-1%,-8%,2%,?
NC(N)=N/N=C/c1ccc(OCc2ccc(Cl)cc2)cc1,-4%[38.3 µM],?,-1%,22µM*,7.1µM*,-4%
Cn1c(=O)c2sccc2n2c(CCC(=O)N3CCN(c4cccc(Cl)c4)CC3)nnc12,3%,.,-2%,.,.,2%
CC(C)C(=O)NC(c1ccc(Cl)cc1Cl)c1ccc2cccnc2c1O (stereo not drawn),5%,4.5µM*,.,6%,3.2µM*,-8%
COc1ccc(OC)c(NC(=O)CN(c2ccccc2OC)S(=O)(=O)c2ccc(C)cc2)c1,1%,.,-1%,.,.,-2%
C=CCNC(=O)N1CCc2nc(CCCC)c3c(c2C1)CO[C@@H](C)C3,.,.,.,0%,.,.
Cc1cc(OC(C)C(=O)N(Cc2ccco2)Cc2ccccc2F)cc(C)c1Cl (stereo not drawn),2%,.,8%,.,.,-1%
O=C1[C@@H]2Cc3c([nH]c4ccccc34)C(c3ccccc3)N2C(=O)CN1C1CCN(Cc2ccccc2)CC1 (stereo partly drawn),-4%,2.8µM*,.,-15%,?,.
